# Key:
# [1] = biological target: T1, Protein kinase C zeta type (Homo sapiens) (UniProt Q05513); conditions: at 1 µM
# T1 sequence (whole entry): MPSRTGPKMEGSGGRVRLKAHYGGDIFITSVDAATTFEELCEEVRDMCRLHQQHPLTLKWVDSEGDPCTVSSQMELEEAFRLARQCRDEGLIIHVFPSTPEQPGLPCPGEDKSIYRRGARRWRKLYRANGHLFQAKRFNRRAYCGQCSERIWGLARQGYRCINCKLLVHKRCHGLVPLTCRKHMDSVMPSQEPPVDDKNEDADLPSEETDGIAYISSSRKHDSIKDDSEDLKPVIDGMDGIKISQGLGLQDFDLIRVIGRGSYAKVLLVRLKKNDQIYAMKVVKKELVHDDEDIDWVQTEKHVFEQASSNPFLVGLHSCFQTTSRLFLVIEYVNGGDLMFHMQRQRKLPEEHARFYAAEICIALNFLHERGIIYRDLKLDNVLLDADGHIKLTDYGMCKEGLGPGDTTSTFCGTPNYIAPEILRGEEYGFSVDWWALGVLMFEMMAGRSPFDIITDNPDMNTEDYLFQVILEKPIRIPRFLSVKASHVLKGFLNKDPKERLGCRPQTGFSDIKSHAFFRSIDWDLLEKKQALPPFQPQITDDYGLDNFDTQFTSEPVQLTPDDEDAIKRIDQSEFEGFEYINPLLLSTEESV
# [2] = biological target: T2, Mitogen-activated protein kinase kinase kinase 5 (Homo sapiens) (UniProt Q99683); conditions: at 10 µM
# T2 sequence (whole entry): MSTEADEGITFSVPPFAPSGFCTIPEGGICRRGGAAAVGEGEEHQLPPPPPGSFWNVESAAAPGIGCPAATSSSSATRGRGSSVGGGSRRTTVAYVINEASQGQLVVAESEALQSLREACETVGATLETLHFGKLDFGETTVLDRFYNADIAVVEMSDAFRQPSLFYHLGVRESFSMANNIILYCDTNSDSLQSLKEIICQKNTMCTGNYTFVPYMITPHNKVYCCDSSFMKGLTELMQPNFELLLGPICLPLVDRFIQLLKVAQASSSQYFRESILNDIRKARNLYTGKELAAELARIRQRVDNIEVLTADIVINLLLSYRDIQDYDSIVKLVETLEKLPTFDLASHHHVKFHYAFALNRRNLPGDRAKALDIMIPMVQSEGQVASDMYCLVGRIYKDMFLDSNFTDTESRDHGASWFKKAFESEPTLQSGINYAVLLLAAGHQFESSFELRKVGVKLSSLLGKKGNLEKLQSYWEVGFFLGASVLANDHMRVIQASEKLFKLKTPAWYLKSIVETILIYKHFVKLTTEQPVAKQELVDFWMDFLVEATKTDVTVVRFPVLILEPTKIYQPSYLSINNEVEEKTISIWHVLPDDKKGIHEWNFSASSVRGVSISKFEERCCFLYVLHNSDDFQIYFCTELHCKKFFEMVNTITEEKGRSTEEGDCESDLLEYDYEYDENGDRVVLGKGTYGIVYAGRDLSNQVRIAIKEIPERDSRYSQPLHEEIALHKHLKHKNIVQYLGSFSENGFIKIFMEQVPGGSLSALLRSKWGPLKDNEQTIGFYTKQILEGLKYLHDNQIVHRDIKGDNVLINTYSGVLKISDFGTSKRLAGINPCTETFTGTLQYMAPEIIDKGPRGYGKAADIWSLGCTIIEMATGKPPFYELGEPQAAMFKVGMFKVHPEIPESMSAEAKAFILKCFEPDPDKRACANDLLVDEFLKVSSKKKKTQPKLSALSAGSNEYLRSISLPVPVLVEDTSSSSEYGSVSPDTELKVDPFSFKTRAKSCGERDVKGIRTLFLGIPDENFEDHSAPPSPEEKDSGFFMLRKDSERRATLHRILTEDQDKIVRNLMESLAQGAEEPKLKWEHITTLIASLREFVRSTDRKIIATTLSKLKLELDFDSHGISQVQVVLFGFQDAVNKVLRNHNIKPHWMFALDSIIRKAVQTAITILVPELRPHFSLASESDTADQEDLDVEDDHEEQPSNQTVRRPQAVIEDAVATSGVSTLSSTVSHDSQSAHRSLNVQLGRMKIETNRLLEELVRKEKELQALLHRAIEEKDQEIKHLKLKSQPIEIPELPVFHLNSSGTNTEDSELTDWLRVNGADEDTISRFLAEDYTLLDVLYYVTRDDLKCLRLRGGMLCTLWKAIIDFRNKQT
# [3] = biological target: T3, Aurora kinase A (Homo sapiens) (UniProt O14965); conditions: at 1 µM
# T3 sequence (whole entry): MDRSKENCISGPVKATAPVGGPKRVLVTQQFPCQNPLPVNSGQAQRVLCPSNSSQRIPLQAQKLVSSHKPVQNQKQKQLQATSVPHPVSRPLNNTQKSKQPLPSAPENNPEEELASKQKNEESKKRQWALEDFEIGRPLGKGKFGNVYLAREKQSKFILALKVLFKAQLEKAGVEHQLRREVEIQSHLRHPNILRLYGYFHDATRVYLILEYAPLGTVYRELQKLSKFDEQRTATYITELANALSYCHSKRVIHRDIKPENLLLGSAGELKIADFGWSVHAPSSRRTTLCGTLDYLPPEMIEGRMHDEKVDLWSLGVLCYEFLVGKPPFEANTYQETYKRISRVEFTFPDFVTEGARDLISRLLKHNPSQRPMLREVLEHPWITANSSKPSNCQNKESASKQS
# [4] = biological target: T3, Aurora kinase A (Homo sapiens); conditions: at 10 µM
# [5] = biological target: Aurora kinase B (Homo sapiens) (UniProt Q96GD4); conditions: at 1 µM
# [6] = biological target: Aurora kinase B (Homo sapiens) (UniProt Q96GD4); conditions: at 10 µM
# [7] = biological target: Tyrosine-protein kinase ABL1 (Homo sapiens) (UniProt P00519); conditions: at 1 µM
# [8] = biological target: Tyrosine-protein kinase ABL1 (Homo sapiens) (UniProt P00519); conditions: at 10 µM
# [9] = biological target: Tyrosine-protein kinase ABL2 (Homo sapiens) (UniProt P42684); conditions: at 1 µM
# [10] = biological target: Tyrosine-protein kinase ABL2 (Homo sapiens) (UniProt P42684); conditions: at 10 µM
# Chain of Aurora kinase B (Homo sapiens) (Q96GD4 whole entry): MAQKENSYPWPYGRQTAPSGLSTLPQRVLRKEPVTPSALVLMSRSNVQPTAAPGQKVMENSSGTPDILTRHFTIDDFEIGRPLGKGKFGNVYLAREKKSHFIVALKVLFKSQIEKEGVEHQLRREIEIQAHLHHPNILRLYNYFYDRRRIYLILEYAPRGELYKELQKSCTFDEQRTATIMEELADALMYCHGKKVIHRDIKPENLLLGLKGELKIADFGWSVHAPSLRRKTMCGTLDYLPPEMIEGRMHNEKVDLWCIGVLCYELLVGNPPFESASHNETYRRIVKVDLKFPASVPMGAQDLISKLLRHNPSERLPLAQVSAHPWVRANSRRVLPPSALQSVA
# Chain of Tyrosine-protein kinase ABL1 (Homo sapiens) (P00519 whole entry): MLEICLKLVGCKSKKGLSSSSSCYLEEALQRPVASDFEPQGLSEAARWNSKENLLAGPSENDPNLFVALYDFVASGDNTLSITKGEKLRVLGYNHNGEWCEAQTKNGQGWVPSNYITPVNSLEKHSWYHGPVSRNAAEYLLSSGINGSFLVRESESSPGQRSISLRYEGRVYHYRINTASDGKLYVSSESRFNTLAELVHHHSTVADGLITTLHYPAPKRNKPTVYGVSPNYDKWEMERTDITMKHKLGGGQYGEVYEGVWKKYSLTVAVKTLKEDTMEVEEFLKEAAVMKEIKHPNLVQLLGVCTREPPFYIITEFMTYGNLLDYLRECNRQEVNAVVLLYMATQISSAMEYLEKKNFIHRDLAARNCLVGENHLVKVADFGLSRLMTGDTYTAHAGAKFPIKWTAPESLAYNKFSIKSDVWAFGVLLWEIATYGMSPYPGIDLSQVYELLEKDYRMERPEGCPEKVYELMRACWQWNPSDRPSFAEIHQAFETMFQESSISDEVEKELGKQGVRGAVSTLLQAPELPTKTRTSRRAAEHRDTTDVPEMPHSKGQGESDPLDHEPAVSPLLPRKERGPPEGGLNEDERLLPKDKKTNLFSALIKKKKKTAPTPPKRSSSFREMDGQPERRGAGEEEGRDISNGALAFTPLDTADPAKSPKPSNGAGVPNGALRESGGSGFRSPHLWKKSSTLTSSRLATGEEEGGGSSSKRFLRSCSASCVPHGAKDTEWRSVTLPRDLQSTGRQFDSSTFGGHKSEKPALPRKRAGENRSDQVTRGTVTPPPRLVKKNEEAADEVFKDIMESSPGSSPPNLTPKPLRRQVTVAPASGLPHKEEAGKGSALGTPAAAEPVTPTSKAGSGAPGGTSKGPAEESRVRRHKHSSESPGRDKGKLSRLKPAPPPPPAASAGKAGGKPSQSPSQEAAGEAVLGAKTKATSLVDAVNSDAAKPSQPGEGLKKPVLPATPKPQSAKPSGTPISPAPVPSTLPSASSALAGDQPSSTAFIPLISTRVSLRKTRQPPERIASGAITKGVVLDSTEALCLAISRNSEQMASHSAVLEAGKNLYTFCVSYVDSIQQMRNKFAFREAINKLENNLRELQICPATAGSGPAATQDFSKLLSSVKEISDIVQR
# Chain of Tyrosine-protein kinase ABL2 (Homo sapiens) (P42684 whole entry): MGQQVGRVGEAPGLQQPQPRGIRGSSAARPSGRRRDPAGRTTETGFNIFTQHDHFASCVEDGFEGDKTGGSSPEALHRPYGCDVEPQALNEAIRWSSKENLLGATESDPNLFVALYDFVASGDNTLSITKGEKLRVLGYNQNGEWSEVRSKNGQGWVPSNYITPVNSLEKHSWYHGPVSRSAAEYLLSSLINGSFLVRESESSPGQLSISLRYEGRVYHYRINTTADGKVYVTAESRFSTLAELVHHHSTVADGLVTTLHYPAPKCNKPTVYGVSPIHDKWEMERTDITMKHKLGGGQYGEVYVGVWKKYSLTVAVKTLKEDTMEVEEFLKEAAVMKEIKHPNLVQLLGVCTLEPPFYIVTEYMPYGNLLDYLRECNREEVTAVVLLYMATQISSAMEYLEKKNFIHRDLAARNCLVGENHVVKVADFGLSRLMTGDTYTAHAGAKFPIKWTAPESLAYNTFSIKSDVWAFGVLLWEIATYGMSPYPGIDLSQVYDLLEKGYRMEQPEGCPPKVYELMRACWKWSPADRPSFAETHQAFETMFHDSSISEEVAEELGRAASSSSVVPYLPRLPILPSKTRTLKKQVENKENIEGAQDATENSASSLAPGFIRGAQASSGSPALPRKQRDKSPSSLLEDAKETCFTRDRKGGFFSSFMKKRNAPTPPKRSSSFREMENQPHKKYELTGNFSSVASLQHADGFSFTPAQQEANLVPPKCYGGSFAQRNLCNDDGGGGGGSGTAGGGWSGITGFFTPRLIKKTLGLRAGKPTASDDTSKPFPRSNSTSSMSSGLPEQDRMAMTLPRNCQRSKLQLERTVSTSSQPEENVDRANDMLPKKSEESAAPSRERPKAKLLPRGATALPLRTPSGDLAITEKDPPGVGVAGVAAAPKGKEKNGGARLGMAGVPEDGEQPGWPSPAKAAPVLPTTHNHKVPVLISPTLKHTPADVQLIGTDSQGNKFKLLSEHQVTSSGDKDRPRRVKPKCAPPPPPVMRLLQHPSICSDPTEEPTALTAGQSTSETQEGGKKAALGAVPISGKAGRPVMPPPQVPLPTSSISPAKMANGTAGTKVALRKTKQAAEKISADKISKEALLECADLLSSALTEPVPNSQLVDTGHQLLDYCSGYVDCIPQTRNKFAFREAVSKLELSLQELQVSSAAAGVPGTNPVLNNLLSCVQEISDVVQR
smiles,measurement,setting,value
Cn1c2ccccc2c2c3c(c4c5ccccc5n(CCC#N)c4c21)CNC3=O,residual activity,[1],102% (inactive)
same,residual activity,[2],16%
same,residual activity,[3],4%
same,residual activity,[4],19%
same,residual activity,[5],0%
same,residual activity,[6],1%
NC(=O)Nc1sc(-c2ccc(F)cc2)cc1C(N)=O,residual activity,[1],114% (inactive)
same,residual activity,[7],63%
same,residual activity,[8],32%
same,residual activity,[9],71%
same,residual activity,[10],19%
same,residual activity,[3],32%
same,residual activity,[4],3%
same,residual activity,[5],1%
same,residual activity,[6],2%
Nc1n[nH]c2nc3ccccc3nc12,residual activity,[2],75%
same,residual activity,[7],85%
same,residual activity,[8],73%
same,residual activity,[9],87%
same,residual activity,[10],83%
same,residual activity,[3],91%
same,residual activity,[4],77%
same,residual activity,[5],77%
same,residual activity,[6],26%
O=c1cc(N2CCOCC2)oc2c1ccc1ccccc12,residual activity,[1],109% (inactive)
same,residual activity,[2],94%
same,residual activity,[7],99%
same,residual activity,[3],125%
same,residual activity,[4],108%
same,residual activity,[5],110%
same,residual activity,[6],90%
O=C(O)/C=C/c1cc(Br)c(Br)c(Br)c1Br,residual activity,[2],91%
same,residual activity,[7],86%
same,residual activity,[8],40%
same,residual activity,[9],75%
same,residual activity,[10],53%
same,residual activity,[3],83%
same,residual activity,[4],38%
same,residual activity,[5],60%
same,residual activity,[6],16%
CC(C)(C)n1nc(Cc2cccc3ccccc23)c2c(N)ncnc21,residual activity,[1],103% (inactive)
same,residual activity,[7],87%
same,residual activity,[8],28%
same,residual activity,[9],68%
same,residual activity,[10],18%
same,residual activity,[3],93%
same,residual activity,[4],104%
same,residual activity,[5],130%
same,residual activity,[6],87%
CC(C)(C)c1nc2c3ccc(F)cc3c3c(=O)[nH]ccc3c2[nH]1,residual activity,[2],35%
same,residual activity,[10],100%
same,residual activity,[3],13%
same,residual activity,[4],25%
same,residual activity,[5],1%
same,residual activity,[6],-1%
COc1ccc2c(c1)c(C1=C(c3c[nH]c4ccccc34)C(=O)NC1=O)cn2CCCN(C)C,residual activity,[7],107%
same,residual activity,[8],114%
same,residual activity,[9],113%
same,residual activity,[10],74%
same,residual activity,[3],100%
same,residual activity,[4],97%
same,residual activity,[5],39%
same,residual activity,[6],7%
Oc1cccc(-c2nc(N3CCOCC3)c3oc4ncccc4c3n2)c1,residual activity,[6],92%
Nc1nc(Nc2ccc(S(N)(=O)=O)cc2)nn1C(=O)c1c(F)cccc1F,residual activity,[2],46%
same,residual activity,[9],34%
same,residual activity,[10],8%
O=c1c(-c2ccc(F)cc2)c(-c2ccncc2)[nH]n1-c1ccc(Cl)cc1,residual activity,[2],119%
same,residual activity,[8],68%
same,residual activity,[10],53%
CC(C)[C@H](CO)Nc1nc(Nc2cc(N)cc(Cl)c2)c2ncn(C(C)C)c2n1,residual activity,[7],75%
same,residual activity,[8],15%
same,residual activity,[9],62%
same,residual activity,[10],8%
same,residual activity,[3],70%
same,residual activity,[4],47%
same,residual activity,[5],14%
same,residual activity,[6],2%
O=C1NC(=O)C(c2cn(CCCO)c3ncccc23)=C1c1cnccn1,residual activity,[2],78%
same,residual activity,[3],78%
same,residual activity,[4],81%
same,residual activity,[5],14%
same,residual activity,[6],9%
O=S(=O)(NCCNC/C=C/c1ccc(Br)cc1)c1cccc2cnccc12,residual activity,[5],43%
same,residual activity,[6],8%
NC(=O)c1ccc(-c2nc(-c3ccc4c(c3)OCCO4)c(-c3ccccn3)[nH]2)cc1,residual activity,[2],96%
same,residual activity,[8],92%
same,residual activity,[10],83%
same,residual activity,[5],89%
same,residual activity,[6],70%
O=C(c1cc2cc(O)ccc2[nH]1)c1cc2cc(O)ccc2[nH]1,residual activity,[7],11%
same,residual activity,[8],-6%
same,residual activity,[9],27%
same,residual activity,[10],4%
same,residual activity,[3],23%
same,residual activity,[4],6%
same,residual activity,[5],9%
same,residual activity,[6],-1%
CCOC(=O)c1c(C)[nH]c(/C=C2\C(=O)Nc3ccccc32)c1C,residual activity,[5],74%
same,residual activity,[6],61%
N#Cc1c(NC(=O)c2cccc3ccccc23)sc2c1CCCC2,residual activity,[2],80%
same,residual activity,[3],92%
same,residual activity,[5],69%
same,residual activity,[6],69%
O=C1NC(=O)C(c2cn(CCCn3ccnc3)c3ccccc23)=C1Nc1ccccc1,residual activity,[2],76%
same,residual activity,[9],111%
same,residual activity,[10],60%
same,residual activity,[4],72%
O=S(=O)(c1cccc2cnccc12)N1CCCNCC1,residual activity,[10],80%
Nc1nccc(-c2c(-c3ccc(F)cc3)ncn2C2CCNCC2)n1,residual activity,[10],65%
same,residual activity,[6],72%
O=C1Nc2ccccc2/C1=C\c1c(Cl)[nH]c2ccccc12,residual activity,[2],70%
same,residual activity,[6],59%
CC(C)N(CCC(=O)c1ccc2ccccc2c1)Cc1ccccc1,residual activity,[6],83%
CCN1/C(=C/C(C)=O)Sc2ccc(OC)cc21,residual activity,[8],79%
same,residual activity,[10],81%
same,residual activity,[6],122%
O=C1Cc2c([nH]c3ccc([N+](=O)[O-])cc23)-c2ccccc2N1,residual activity,[2],105%
same,residual activity,[7],47%
same,residual activity,[9],81%
same,residual activity,[10],76%
same,residual activity,[4],105%
same,residual activity,[5],48%
same,residual activity,[6],22%
CSc1nc(-c2ccc(F)cc2)c(-c2ccnc(NC(C)c3ccccc3)c2)[nH]1 (stereo not drawn),residual activity,[2],86%
same,residual activity,[5],46%
same,residual activity,[6],13%
O=C1Cc2c([nH]c3ccc(Br)cc23)-c2ccccc2N1,residual activity,[7],64%
same,residual activity,[8],39%
same,residual activity,[9],76%
same,residual activity,[10],45%
same,residual activity,[3],97%
same,residual activity,[4],66%
same,residual activity,[5],69%
same,residual activity,[6],15%
Cc1cc(C)c(/C=C2\C(=O)Nc3ccccc32)[nH]1,residual activity,[5],6%
same,residual activity,[6],0%
Fc1ccc(-c2nc3n(c2-c2ccncc2)CCS3)cc1,residual activity,[2],83%
same,residual activity,[9],96%
same,residual activity,[10],77%
CCCC(=O)Oc1ccc2[nH]c(C(=O)c3cc4ccccc4[nH]3)cc2c1,residual activity,[7],102%
same,residual activity,[8],96%
same,residual activity,[3],71%
same,residual activity,[5],124%
same,residual activity,[6],47%
O=C(Nc1ccc(Cl)cc1)c1ccccc1NCc1ccncc1,residual activity,[7],81%
same,residual activity,[8],52%
same,residual activity,[3],39%
same,residual activity,[4],18%
same,residual activity,[5],100%
same,residual activity,[6],37%
CN([C@@H](Cc1ccc(OS(=O)(=O)c2cccc3cnccc23)cc1)C(=O)N1CCN(c2ccccc2)CC1)S(=O)(=O)c1cccc2cnccc12,residual activity,[8],86%
COc1ccc(COc2ccc(Cc3cnc(N)nc3N)cc2OC)cc1,residual activity,[8],117%
same,residual activity,[3],108%
same,residual activity,[4],111%
same,residual activity,[5],110%
same,residual activity,[6],76%
O=C(CCCc1ccc(-c2ccccc2F)cc1)Nc1ccc(O)cc1,residual activity,[2],105%
same,residual activity,[7],110%
same,residual activity,[9],105%
same,residual activity,[10],86%
same,residual activity,[3],130%
same,residual activity,[4],102%
same,residual activity,[5],107%
same,residual activity,[6],91%
O=C(Nc1nc2ccccc2n1CCN1CCOCC1)c1cccc([N+](=O)[O-])c1,residual activity,[2],110%
same,residual activity,[9],100%
same,residual activity,[3],101%
same,residual activity,[4],103%
same,residual activity,[5],100%
same,residual activity,[6],40%
CN(C)S(=O)(=O)c1ccc2c(c1)/C(=C/c1cc3c([nH]1)CCCC3)C(=O)N2,residual activity,[7],77%
same,residual activity,[8],72%
same,residual activity,[9],114%
same,residual activity,[10],75%
same,residual activity,[3],36%
same,residual activity,[4],13%
same,residual activity,[5],-1%
same,residual activity,[6],1%
COc1ccc(Cl)cc1NC(=O)Nc1cc(C)nc2ccccc12,residual activity,[7],87%
same,residual activity,[8],145%
same,residual activity,[3],89%
same,residual activity,[4],136%
